SW480 rereplic – induces DNA re-replication in SW480 colon adenocarcinoma cells; SW480 DNA re-replication, Hoechst DNA content imaging, 48 h; Potency, µM (series often up to 46.1 µM), for inactives: top-dose re-replication activation, hits mostly activators; 1.8% of 340,000 active; AID 624297; also: potency is read from the fitted curve at half-maximal effect; % of control where 0% means no effect; nearly all actives have a fitted effect of over 55% in size
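Image-based DNA-content assay: after two days of treatment, nuclei were labelled with the DNA dye Hoechst and imaged, and hits were compounds raising the count of nuclei showing high fluorescence intensity.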
KCNH2 WT inh – blocks the wildtype human KCNH2 potassium channel | Q12809 | U2OS, BacMam KCNH2, thallium flux FluxOr; active compounds read low | activity change, % at 1.84 µM | 0.37% of 340,000 active | AID 720551;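 active = maximum activity change below -70%; inconclusive = maximum activity change between -70% and -50%; inactive = maximum activity change above -50%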; also: % is scaled to controls: 0 for no effect and ±100 for the full control effect
Target sequence (Q12809 whole entry, looked up): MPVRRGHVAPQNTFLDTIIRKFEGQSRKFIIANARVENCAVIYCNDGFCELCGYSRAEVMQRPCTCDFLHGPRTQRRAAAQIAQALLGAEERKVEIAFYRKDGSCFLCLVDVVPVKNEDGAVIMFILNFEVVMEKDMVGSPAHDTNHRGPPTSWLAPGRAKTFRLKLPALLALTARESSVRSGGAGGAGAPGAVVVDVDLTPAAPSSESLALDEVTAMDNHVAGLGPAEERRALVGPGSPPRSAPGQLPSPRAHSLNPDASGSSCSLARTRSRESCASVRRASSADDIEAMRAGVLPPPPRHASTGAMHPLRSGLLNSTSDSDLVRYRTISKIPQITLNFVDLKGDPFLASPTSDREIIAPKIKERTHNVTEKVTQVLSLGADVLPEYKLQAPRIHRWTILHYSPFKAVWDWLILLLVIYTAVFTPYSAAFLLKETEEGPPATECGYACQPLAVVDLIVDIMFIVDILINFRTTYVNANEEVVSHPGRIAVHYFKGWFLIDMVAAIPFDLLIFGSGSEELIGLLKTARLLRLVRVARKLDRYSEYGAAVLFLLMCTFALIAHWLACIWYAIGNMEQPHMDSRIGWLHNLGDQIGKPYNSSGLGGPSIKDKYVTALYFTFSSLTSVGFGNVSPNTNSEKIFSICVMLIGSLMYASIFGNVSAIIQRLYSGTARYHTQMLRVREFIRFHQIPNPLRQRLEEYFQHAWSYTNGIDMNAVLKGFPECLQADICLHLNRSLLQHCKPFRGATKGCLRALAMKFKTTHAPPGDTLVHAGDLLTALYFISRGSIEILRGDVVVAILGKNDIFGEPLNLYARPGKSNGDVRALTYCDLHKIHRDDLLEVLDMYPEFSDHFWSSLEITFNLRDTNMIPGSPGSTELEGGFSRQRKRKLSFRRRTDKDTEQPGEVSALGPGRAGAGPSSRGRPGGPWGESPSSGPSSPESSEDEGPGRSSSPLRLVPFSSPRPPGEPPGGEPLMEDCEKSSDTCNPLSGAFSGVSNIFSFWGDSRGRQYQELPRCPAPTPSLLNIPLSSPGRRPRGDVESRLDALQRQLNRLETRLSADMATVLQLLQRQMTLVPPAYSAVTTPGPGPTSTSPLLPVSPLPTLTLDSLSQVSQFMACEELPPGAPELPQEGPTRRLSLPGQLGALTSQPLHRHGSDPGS
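U2OS cells transduced with wild-type KCNH2 virus are loaded with FluxOr dye for 45 min, and thallium flux is measured in kinetic reads before and after stimulation buffer. Rate constants are normalized to DMSO controls.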
MCF10A rerep – DNA re-replication induction in MCF 10a cells. 2.9% of 350,000 active. Potency, µM (series often up to 46.1 µM), inactives show top-dose activity, positive = re-replication, actives largely listed as activators. MCF 10A DNA re-replication, Hoechst nuclear intensity, 48 h. AID 624296; also: potency is read from the fitted curve at half-maximal effect; % of control where 0% means no effect; nearly all actives have a fitted effect of over 50% in size
KB-V1 cytotox – kills drug-selected multidrug resistant KB-V1 cells. KB-V1 MDR cells viability, CellTiter-Glo, 72 h. Potency, µM (top dose mostly 46.1 µM), hits mostly cytotoxic. 3.4% of 400,000 active. AID 1347076; also: potency is read from the fitted curve at half-maximal effect; % is scaled to controls: 0 for no effect and ±100 for the full control effect; nearly all actives have a fitted effect of over 60% in size
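qHTS viability screen in drug-selected KB-V1 MDR cells: 72 h compound treatment at 37 degrees C, ATP luminescence end point.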
KCNH2 3.1 block – KCNH2 3.1 (human) potassium channel inhibition | U2OS KCNH2 3.1, thallium flux FluxOr; active compounds read low | 0.95% of 340,000 active | activity change, % (tested at about 1.8 µM);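 active = maximum activity change below -70%; inconclusive = maximum activity change from -70% to -50%; inactive = maximum activity change above -50%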;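 also: thallium influx rate constant from kinetic fluorescence after stimulation buffer; % is scaled to controls: 0 for no effect and ±100 for the full control effect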
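Virally transduced U2OS (3.1 isoform, 4 h infection in dark at RT) → overnight 37 C → FluxOr + Red40 in HBSS/HEPES, 45 min → stimulation buffer, 2 min kinetic read → rate constant vs DMSO controls.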
KB-3-1 cytotox – kills parental KB-3-1 adenocarcinoma cells; KB-3-1 viability, CellTiter-Glo ATP luminescence, 72 h; Potency, µM (doses to about 46.1 µM), usual class: cytotoxic; 1.4% of 400,000 active; also: potency is read from the fitted curve at half-maximal effect; % is scaled to controls: 0 for no effect and ±100 for the full control effect; nearly all actives have a fitted effect of over 60% in size
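Parental KB-3-1 viability, qHTS format: 72 h compound exposure, 37 °C; CellTiter-Glo; media-only wells and DMSO plates as controls; concentration-effect fits on corrected data.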
* hit, by the source's call. A selection: hits, their analogues and other compounds. The true share with any hit is near 7.6%. Unless noted, calls follow the shape of the dose curve; as a rule, active = well fitted curve in the direction sought with a large enough effect; inconclusive = small, poorly fitted or top-dose-only effect, or another doubt; inactive = no such curve, though single readings can be large; an effect the other way counts as inactive or inconclusive.

Screening Cc1cc(S(=O)(=O)NCC(C)C)ccc1OCC(=O)NCC1CCCO1 (stereo not drawn) returned SW480 rereplic inconclusive, KCNH2 WT inh 6, MCF10A rerep 8%, KB-V1 cytotox 21µM*, KCNH2 3.1 block -6 and KB-3-1 cytotox inactive.
O=C(CN1CCN(S(=O)(=O)c2ccc(Br)s2)CC1)N1CCCCC1 was read as SW480 rereplic 0%, KCNH2 WT inh -227*, MCF10A rerep 1%, KB-V1 cytotox inactive, KCNH2 3.1 block 13 and KB-3-1 cytotox inactive.
Screening O=C(NCCCn1ccnc1)/C(=C\c1ccc(Br)cc1)NC(=O)c1ccccc1 returned SW480 rereplic 8%, KCNH2 WT inh -125*, MCF10A rerep 1%, KB-V1 cytotox inactive, KCNH2 3.1 block -104* and KB-3-1 cytotox inactive.
For Cc1nn(CCCC(=O)Nc2cc(Oc3ccccc3)cc([N+](=O)[O-])c2)c(C)c1[N+](=O)[O-] the results were SW480 rereplic 3%, KCNH2 WT inh -3, MCF10A rerep inconclusive, KB-V1 cytotox 8.2µM*, KCNH2 3.1 block -6 and KB-3-1 cytotox inconclusive.
CN1CCN(C(c2ccccc2)c2ccccc2)CC1 was read as SW480 rereplic -10%, KCNH2 WT inh 1, MCF10A rerep 28%, KB-V1 cytotox inactive, KCNH2 3.1 block 7 and KB-3-1 cytotox inactive.
O=S(=O)(c1cccc(C(F)(F)F)c1)N1CCN(c2nc(-c3ccccc3)nc3ccccc23)CC1 was read as KB-V1 cytotox inactive and KB-3-1 cytotox inactive.
Screening O=C(CSc1nc(-c2ccccc2)c(-c2ccccc2)o1)Nc1nncs1 returned SW480 rereplic 5%, KCNH2 WT inh -5, MCF10A rerep inconclusive, KB-V1 cytotox inactive, KCNH2 3.1 block -12 and KB-3-1 cytotox inactive.
For COc1ccc(F)cc1C(=O)C1CCCN(Cc2cccn2-c2ccccn2)C1 (stereo not drawn) the results were SW480 rereplic inconclusive, KCNH2 WT inh -71*, MCF10A rerep inconclusive, KB-V1 cytotox inactive, KCNH2 3.1 block -86* and KB-3-1 cytotox inactive.
`O=C(O)c1ccc2oc(=O)c(S(=O)(=O)c3ccc(F)cc3)cc2c1` gave SW480 rereplic 9%, KCNH2 WT inh -6, MCF10A rerep 6%, KB-V1 cytotox inactive, KCNH2 3.1 block -5 and KB-3-1 cytotox inactive.
For Cc1ccc(CNc2ncccc2-c2nc(-c3ccc(Cl)cc3)no2)cc1 the results were KB-V1 cytotox inactive and KB-3-1 cytotox inactive.
CCN(CCCNC(=O)CNC(=O)c1nn(-c2ccc(OC)cc2OC)c(=O)c2ccccc12)c1cccc(C)c1 was read as SW480 rereplic -5%, KCNH2 WT inh 2, MCF10A rerep 29%, KB-V1 cytotox inconclusive, KCNH2 3.1 block -5 and KB-3-1 cytotox inactive.
For CCCCn1c(=N)n(CCOc2ccc(C)cc2)c2ccccc21 the results were SW480 rereplic 18µM*, KCNH2 WT inh -128*, MCF10A rerep inconclusive, KB-V1 cytotox inconclusive, KCNH2 3.1 block -111* and KB-3-1 cytotox inconclusive.
For CN(C)c1ccc(C2C=C(c3ccccc3)Nc3nnnn32)cc1 (stereo not drawn) the results were KB-V1 cytotox inactive and KB-3-1 cytotox inactive.
CCOc1cnn(-c2ccccc2)c(=O)c1Cl was read as SW480 rereplic 6%, KCNH2 WT inh -3, MCF10A rerep 26µM*, KB-V1 cytotox inactive, KCNH2 3.1 block -2 and KB-3-1 cytotox inactive.
`NC(=O)c1ccsc1NC(=O)CSc1n[nH]c(N)n1` gave SW480 rereplic -8%, KCNH2 WT inh -10, MCF10A rerep 1%, KB-V1 cytotox inactive, KCNH2 3.1 block -3 and KB-3-1 cytotox inactive.

Screens deposited in PubChem BioAssay by National Center for Advancing Translational Sciences (NCATS).
